Compound activity from PubChem BioAssay.
An excerpt weighted towards active compounds, which were near 1.2% of everything screened.
VLA-4 inh: inhibition in a human VLA-4 binding assay | P13612 | VLA-4 expressing cells, ligand binding flow cytometry | inhibition, % (about 7 µM as worked out from the volumes in the protocol) | 330,000 tested, 0.2% active; in the data active = inhibition above about 50%
Yeast superoxide: yeast age-related superoxide inhibition as caloric restriction mimetic; AID 2690; 330,000 tested, 0.18% active; S. cerevisiae aged cells, superoxide DHE fluorescence; hits give low values; superoxide response (% of plate mean), % at 10 µM;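 active = superoxide response under a set limit, about three screen SD below normal, cut at about 65% in these data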;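 note: yeast aged for seven days with compound at 30 °C before DHE staining; 100% = average MFI of all compound-treated wells on the plate with controls excluded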
SKN-1 inh: C. elegans SKN-1 inhibition. C. elegans VP596 Pgst-4::GFP/RFP ratio, acrylamide-induced, 24 h. inhibition, % at 21.8 µM. 360,000 tested, 0.49% active. AID 624304;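 active = interference check ratio from 0.5 to 1.5 plus GFP to RFP signal ratio inhibition reaching or exceeding a fixed threshold, cut at about 30% in these data, passing the limit was not always enough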
ABCB6 inh 2: blocks the human ABCB6 transporter; fluorescence ratio to DMSO, % at 10 µM; 360,000 tested, 0.19% active; K562-ABCB6 porphyrin accumulation, flow cytometry, 1 h; hits give low values; Q9NP58;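 active = fluorescence ratio to DMSO below 75%, the collection mean minus 3 SD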;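 note: signal is porphyrin accumulated inside mitochondria; 100% equals median channel fluorescence of DMSO control wells; lower ratio means ABCB6 inhibition with less porphyrin fluorescence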
Target sequence (Q9NP58 whole entry, looked up): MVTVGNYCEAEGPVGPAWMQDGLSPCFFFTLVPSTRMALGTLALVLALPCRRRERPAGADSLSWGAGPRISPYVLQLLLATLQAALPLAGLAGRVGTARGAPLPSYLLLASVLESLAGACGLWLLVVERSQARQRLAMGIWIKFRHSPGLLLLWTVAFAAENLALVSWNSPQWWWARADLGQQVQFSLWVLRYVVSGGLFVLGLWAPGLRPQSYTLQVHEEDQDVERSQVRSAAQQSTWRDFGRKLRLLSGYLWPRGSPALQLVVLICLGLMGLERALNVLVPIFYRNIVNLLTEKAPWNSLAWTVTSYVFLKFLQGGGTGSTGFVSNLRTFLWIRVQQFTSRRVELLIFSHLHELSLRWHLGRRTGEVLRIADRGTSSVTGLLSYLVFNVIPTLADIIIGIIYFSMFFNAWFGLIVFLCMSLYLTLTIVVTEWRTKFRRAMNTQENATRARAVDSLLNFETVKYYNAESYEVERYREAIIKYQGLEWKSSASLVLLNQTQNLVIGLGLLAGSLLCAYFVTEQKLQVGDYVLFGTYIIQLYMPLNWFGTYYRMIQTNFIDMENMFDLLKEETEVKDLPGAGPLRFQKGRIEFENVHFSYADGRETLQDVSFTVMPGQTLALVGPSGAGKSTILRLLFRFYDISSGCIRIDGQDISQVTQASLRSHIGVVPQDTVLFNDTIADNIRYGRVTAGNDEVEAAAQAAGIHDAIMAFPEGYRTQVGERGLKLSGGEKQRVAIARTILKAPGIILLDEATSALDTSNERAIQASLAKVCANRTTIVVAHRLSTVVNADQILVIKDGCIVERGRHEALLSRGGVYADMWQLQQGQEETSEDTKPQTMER
Platelet DG rel: modulates dense granule release in human platelets; inhibition, %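 (compounds screened at 7.5 µM in platelet-rich plasma)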; human platelet-rich plasma, SFLLRN dense granule ATP release, luminescence; 300,000 tested, 0.22% active;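 active = mean replicate score, as percent of positive control, at or above 50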
VLA-4 mod pick: human VLA-4 allosteric modulation in cherry picked compounds | shares compounds with VLA-4 inh | U937 cells, HUTS-21 LIBS mAb binding, flow cytometry; LDV ligand present at threefold Kd | inhibition, % at 6.7 µM | 1,300 tested, 2% active | AID 2813; in the data active = inhibition above about 40%;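 note: 0% = ligand without compound and 100% = no ligand background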
* = called active by the depositor; nt = not tested or not shown.

SMILES	VLA-4 inh	Yeast superoxide	SKN-1 inh	ABCB6 inh 2	Platelet DG rel	VLA-4 mod pick
CN1CCC(N(C)S(=O)(=O)c2ccc(NC(=O)COc3ccc(F)cc3)cc2)CC1	50*	86	-7	100	20	13
Cc1nnc(NC(=O)CS(=O)(=O)Cc2ccccc2)s1	nt	nt	15	106	8	nt
O=C(N/N=C/c1ccc(Cl)cc1)c1cc(-c2cccnc2)nc2ccccc12	50*	99	-2	98	-9	18
CCc1nc2c(OCc3ccc(C(F)(F)F)cc3)cccn2c1N(C)C(C)=O	nt	nt	4	99	nt	nt
NC(c1csc(Nc2ccc(C(F)(F)F)cn2)n1)C1CCCCC1 (stereo unspecified)	nt	nt	3	89	nt	nt
O=[N+]([O-])c1cc2c(cc1C=Nc1ccccc1)OCO2	50*	113	-1	93	-2	-2
COc1ccc(NC(=O)[C@@H]2O[C@H](CO)[C@H](O)[C@H](O)[C@H]2O)cc1F	nt	nt	-8	98	nt	nt
O=C1CC(c2ccco2)CC(O)=C1C=NCC1CCNCC1 (stereo unspecified)	92*	111	12	98	-13	1
Cc1nc(NC(=O)COC(=O)C(NC(=O)c2ccco2)C(C)C)c(Cl)cc1Cl (stereo unspecified)	52*	88	13	100	0	-1
COC(=O)[C@@]12C[C@@H](CC(=O)N3CCSCC3)C(=O)N(Cc3ccco3)C1=CCC(C)(C)C2	nt	nt	-5	nt	nt	nt
COc1ccc(CNC(=O)CSc2nnc(NC(=O)C3CC3)s2)cc1	17	101	3	96	-1	nt
CC(C)(C)C(=O)c1c(N)[nH]c(C(=O)c2ccccc2)c1-c1c(F)cccc1F	nt	nt	16	94	nt	nt
Cc1ccc(Cl)cc1N1CCN(S(=O)(=O)c2ccc3c(c2)OCCO3)CC1	7	94	-8	91	-5	nt
CC1(C(=O)Nc2ccc3c(c2)OCCO3)CN(S(C)(=O)=O)CC(=O)N1CCc1ccccc1F (stereo unspecified)	nt	nt	10	nt	nt	nt
CC(=O)Nc1ccc(S(=O)(=O)Nc2nccc(C)n2)cc1	-10	97	-2	104	-2	-3
CC(=O)NC(=S)Nc1ccc(NC(=O)c2cccs2)cc1	43	99	7	102	-61	-11
CC(=O)Nc1ccc(S(=O)(=O)NCC(=O)NC(C)c2ccc(S(N)(=O)=O)cc2)cc1 (stereo unspecified)	-3	97	-20	102	7	1
CCOc1ccc(NC(=O)CN(c2cc(C)cc(C)c2)S(=O)(=O)c2c(C)noc2C)cc1	53*	104	-11	101	-14	7
COc1ccc(NC(=O)CCn2cccc2)c(OC)c1	58*	120	1	97	13	2
O=C(CCCN1C(=O)CCC1=O)Nc1ccc(Br)cc1F	7	86	4	102	-10	nt
CCCc1ccc(OCCNC(=O)CC)cc1	51*	98	-4	96	5	0
CCc1nc2c(OCc3ccc(F)c(F)c3)cccn2c1N(C)C(=O)c1ccncc1	nt	nt	8	97	nt	nt
COc1ccc(CNC[C@H]2O[C@@H](n3ccc(=O)[nH]c3=O)[C@H](O)[C@@H]2O)cc1	nt	nt	13	101	nt	nt
CCOC(=O)c1c(C)[nH]c(C(=O)COC(=O)CSC)c1C	91*	94	-12	108	14	-7
CCN(CC)S(=O)(=O)c1ccc(NC(=O)Cn2c(=O)oc3ccccc32)cc1	7	114	22	91	6	4
SMILES	VLA-4 inh	Yeast superoxide	SKN-1 inh	ABCB6 inh 2	Platelet DG rel	VLA-4 mod pick
O=C(Nc1ccc2c(c1)OCO2)c1cnn2c(C(F)(F)F)cc(-c3ccco3)nc12	-9	120	34	93	nt	nt
CC12CCC3c4ccc(O)cc4CCC3C1CCC2=O (stereo unspecified)	55*	108	5	96	nt	12
O=C(c1[nH]c(C(F)(F)F)nc1-c1ccccc1)N1CCN(c2cccc(C(F)(F)F)n2)CC1	nt	nt	-16	105	nt	nt
COc1ccccc1NC(=O)c1ccc(NC(=O)CSc2nncn2C)cc1	-11	85	8	93	0	nt
Cc1cc(C)nc(SCc2nnc(SCC(=O)O)n2-c2ccccc2)n1	8	103	5	96	-1	nt
CC1C(=O)N2CCCc3cc(S(=O)(=O)Nc4ccccc4C(N)=O)cc1c32 (stereo unspecified)	9	99	2	98	1	-5
CCCCNC(=O)C1(C)CCN1C(=O)Cc1cccc2ccccc12 (stereo unspecified)	nt	nt	7	96	nt	nt
COc1ccc(C(=O)C[C@@H]2OC[C@H](Cc3ccccc3)N2S(=O)(=O)c2ccc(C)cc2)cc1OC	nt	nt	-9	nt	nt	nt
COc1ccccc1N1CCN(CCCNc2cc(=O)n(C)c(=O)n2C)CC1	55*	100	2	97	-2	10
Cc1ccc2nc(C(C)(C)C)c(Cc3cccc(F)c3)n2c1	nt	nt	16	101	nt	nt
Nc1cccc(S(=O)(=O)Nc2ccccc2)c1	20	105	-7	98	-7	5
COc1ccc(CCNC(=O)Cn2c(=O)oc3ccccc32)cc1OC	0	92	-6	98	12	-12
CCc1ccc(NC(=O)Cn2cnc([N+](=O)[O-])c2)cc1	54*	110	-6	97	-3	7
CC(C)(C)c1nnc(NC(=O)NS(=O)(=O)c2ccccc2)s1	73*	93	-28	100	-2	3
N#CCCN/N=C(/Cc1nc2ccccc2[nH]1)c1ccc(Cl)cc1	-10	107	nt	nt	-2	nt
Nc1cc(S(=O)(=O)Nc2ccc(Br)cc2)ccc1Cl	-2	75	8	94	-2	6
CCc1nc2ccc(C(=O)Nc3cc(-c4ccccc4)ccc3OC)cn2c1N(CCN(C)C)CC1CC1	nt	nt	14	95	nt	nt
COc1ccccc1-c1sc2cc3c(cc2c1-c1ccc(OCCN2CCCCC2)cc1)OCO3	33	89	-4	95	nt	18
Oc1ccc(Cl)c(CN2CCN(c3ncc(Cc4ccccc4)cn3)CC2)c1	nt	nt	13	nt	nt	nt
Cc1nn(CCCC(=O)Nc2cccnc2)c(C)c1[N+](=O)[O-]	2	94	15	102	1	nt
COc1ccc(/C=N/NC(=O)c2cccc(NC(C)=O)c2)c(C(=O)O)c1OC	43	91	-10	99	-9	0
CCC(C)NC(=O)CC(NS(=O)(=O)c1ccc(Cl)cc1)c1ccco1 (stereo unspecified)	108*	103	10	97	-17	8
CC1=C(C(=O)Nc2ccc(F)cc2)C(c2cccc(C)c2)n2nc(CCCO)nc2N1 (stereo unspecified)	51*	97	8	104	-2	-4
Cc1ccc(NC(=O)N(C)c2ccccc2)cc1	-2	95	7	100	3	-7
